Data on 38 targets can be found in the supplement of paper PMC10849652.

Targets with a hit are over-represented here; the source holds about 7,900 in all. About 0.6% of all pairs of compound and target were hits.

Chain of UniProt P48645 (P48645 whole entry, looked up): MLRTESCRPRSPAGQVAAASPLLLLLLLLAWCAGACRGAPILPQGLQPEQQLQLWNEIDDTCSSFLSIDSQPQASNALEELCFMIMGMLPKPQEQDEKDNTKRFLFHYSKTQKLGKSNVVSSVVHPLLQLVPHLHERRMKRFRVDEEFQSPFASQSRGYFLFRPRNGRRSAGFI
Chain of UniProt Q12986 (Q12986 whole entry, looked up): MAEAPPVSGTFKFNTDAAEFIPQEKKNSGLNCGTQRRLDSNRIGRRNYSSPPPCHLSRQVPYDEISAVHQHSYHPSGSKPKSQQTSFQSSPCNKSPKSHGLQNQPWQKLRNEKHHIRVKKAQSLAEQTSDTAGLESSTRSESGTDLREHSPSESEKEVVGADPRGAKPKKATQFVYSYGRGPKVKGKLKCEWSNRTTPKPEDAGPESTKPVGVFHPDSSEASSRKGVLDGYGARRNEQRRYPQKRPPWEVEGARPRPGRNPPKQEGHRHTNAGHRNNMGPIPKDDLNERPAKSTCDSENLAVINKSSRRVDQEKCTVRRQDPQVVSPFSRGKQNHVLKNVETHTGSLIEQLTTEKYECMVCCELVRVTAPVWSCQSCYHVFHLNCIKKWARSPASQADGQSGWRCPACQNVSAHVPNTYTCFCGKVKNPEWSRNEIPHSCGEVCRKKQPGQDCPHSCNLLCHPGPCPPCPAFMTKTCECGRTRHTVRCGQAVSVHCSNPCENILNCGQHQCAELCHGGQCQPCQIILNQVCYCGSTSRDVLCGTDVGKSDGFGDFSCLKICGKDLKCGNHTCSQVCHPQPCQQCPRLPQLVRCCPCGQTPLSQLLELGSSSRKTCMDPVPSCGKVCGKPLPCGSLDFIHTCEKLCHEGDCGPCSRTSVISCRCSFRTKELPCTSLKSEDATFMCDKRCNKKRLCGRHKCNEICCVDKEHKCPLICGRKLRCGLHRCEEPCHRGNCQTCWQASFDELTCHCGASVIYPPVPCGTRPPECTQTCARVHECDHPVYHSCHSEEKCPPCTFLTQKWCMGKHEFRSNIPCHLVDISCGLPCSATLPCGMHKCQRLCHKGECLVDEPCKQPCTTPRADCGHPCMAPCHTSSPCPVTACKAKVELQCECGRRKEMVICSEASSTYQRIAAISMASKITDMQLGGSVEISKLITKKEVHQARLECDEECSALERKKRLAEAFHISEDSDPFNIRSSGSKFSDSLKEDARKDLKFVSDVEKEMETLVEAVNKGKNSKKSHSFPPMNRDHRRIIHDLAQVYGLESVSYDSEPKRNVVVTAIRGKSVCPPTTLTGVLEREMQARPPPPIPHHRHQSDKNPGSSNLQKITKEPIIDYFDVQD
Chain of UniProt Q969V5 (Q969V5 whole entry, looked up): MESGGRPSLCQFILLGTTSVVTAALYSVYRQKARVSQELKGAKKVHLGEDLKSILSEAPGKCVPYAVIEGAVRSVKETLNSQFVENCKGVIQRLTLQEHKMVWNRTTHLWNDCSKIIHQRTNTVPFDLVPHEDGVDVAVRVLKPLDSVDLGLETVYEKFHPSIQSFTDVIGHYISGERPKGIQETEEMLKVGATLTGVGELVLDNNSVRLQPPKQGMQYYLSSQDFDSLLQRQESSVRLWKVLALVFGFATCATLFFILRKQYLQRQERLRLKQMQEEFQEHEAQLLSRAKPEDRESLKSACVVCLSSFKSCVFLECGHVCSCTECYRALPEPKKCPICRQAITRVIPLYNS
Chain of UniProt Q96MF7 (Q96MF7 whole entry, looked up): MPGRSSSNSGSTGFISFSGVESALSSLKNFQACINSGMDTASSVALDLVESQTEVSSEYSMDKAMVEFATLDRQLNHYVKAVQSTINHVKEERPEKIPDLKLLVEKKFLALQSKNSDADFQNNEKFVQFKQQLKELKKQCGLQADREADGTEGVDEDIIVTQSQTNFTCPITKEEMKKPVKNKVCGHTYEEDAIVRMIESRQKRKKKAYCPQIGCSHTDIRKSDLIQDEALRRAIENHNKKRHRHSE
Chain of UniProt P19338 (P19338 whole entry, looked up): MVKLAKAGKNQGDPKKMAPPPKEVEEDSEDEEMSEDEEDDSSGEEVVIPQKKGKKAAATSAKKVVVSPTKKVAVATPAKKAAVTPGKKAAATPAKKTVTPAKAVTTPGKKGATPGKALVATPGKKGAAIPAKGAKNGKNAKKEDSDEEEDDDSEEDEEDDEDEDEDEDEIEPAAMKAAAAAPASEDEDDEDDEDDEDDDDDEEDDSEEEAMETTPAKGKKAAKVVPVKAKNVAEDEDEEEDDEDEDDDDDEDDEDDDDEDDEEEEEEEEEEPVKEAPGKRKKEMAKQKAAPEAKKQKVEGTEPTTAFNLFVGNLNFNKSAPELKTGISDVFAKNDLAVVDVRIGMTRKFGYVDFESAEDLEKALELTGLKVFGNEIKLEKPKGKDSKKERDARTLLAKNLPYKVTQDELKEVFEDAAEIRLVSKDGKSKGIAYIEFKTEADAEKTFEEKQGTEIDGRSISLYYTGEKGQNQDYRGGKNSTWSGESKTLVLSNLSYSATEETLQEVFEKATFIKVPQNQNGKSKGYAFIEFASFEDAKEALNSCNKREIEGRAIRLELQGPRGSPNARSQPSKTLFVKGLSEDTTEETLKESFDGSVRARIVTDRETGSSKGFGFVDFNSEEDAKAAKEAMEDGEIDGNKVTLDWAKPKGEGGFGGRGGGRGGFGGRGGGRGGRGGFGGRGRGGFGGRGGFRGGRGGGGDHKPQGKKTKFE
Chain of UniProt Q9BUK6 (Q9BUK6 whole entry, looked up): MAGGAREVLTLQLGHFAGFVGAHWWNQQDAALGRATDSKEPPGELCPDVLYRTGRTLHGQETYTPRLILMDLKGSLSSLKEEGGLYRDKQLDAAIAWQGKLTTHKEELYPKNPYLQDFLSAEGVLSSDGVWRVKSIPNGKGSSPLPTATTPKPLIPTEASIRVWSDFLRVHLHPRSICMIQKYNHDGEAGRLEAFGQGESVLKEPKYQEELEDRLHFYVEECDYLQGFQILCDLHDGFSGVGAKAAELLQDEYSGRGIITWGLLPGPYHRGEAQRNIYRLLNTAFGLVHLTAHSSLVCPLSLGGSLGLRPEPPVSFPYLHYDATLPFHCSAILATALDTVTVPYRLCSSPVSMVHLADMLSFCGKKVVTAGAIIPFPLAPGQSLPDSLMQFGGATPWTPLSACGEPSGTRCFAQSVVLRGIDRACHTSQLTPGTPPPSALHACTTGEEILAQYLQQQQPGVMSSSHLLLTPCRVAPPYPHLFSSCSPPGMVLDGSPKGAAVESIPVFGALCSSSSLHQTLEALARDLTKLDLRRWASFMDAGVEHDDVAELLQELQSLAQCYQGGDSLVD
Chain of UniProt Q15003 (Q15003 whole entry, looked up): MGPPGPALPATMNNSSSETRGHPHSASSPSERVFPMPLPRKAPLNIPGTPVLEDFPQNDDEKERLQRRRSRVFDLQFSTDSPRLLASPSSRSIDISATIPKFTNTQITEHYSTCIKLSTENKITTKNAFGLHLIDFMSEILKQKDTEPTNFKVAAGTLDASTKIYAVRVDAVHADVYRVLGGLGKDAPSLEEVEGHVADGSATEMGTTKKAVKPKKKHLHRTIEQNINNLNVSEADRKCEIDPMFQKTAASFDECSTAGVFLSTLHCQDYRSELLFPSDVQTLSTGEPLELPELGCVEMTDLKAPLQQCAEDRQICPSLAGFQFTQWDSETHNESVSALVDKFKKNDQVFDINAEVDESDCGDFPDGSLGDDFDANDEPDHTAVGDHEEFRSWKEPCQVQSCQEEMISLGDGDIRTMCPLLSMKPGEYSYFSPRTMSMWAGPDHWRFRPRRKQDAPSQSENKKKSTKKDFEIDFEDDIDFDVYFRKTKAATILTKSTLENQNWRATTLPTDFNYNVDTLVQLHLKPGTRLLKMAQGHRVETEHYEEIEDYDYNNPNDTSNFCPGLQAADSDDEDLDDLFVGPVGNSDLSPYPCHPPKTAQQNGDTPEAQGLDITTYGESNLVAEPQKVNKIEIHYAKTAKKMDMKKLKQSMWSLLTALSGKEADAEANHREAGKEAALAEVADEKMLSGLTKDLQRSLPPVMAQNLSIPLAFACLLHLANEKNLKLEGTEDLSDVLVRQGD
Chain of UniProt O95169 (O95169 whole entry, looked up): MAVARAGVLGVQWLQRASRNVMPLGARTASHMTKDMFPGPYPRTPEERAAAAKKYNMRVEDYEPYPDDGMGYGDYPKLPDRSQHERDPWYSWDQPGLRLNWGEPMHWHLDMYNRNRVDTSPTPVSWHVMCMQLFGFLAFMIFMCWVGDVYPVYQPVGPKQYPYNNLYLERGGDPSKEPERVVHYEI
Chain of UniProt Q96DE0 (Q96DE0 whole entry, looked up): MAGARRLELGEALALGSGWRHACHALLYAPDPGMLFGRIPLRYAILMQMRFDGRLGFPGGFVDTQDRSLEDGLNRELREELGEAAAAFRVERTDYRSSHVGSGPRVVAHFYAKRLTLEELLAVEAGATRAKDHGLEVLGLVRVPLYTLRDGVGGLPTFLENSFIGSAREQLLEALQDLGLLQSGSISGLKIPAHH
Chain of UniProt Q9H1E3 (Q9H1E3 whole entry, looked up): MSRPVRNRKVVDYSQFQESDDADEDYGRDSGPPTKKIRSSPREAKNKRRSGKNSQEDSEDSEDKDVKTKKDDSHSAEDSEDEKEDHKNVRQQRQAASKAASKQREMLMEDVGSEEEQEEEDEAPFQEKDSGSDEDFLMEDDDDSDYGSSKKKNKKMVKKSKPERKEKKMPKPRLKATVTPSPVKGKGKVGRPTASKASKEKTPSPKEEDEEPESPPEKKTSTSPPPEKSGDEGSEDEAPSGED
Chain of UniProt Q9NRP0 (Q9NRP0 whole entry, looked up): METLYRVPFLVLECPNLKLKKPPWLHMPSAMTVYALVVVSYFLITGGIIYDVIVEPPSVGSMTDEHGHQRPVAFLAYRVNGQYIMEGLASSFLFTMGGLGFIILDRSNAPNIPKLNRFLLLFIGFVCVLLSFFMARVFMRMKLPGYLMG
Chain of UniProt Q9BWT6 (Q9BWT6 whole entry, looked up): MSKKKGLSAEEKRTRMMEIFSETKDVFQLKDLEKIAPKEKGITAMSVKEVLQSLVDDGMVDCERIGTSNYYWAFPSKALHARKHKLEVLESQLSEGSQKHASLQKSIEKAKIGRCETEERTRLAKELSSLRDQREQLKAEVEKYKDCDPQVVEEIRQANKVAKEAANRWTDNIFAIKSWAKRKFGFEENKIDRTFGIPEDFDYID

Compound in the assay: Cc1cn(-c2cc(NC(=O)c3ccc(C)c(Nc4nccc(-c5cccnc5)n4)c3)cc(C(F)(F)F)c2)cn1 [nilotinib]
As to the kind of experiment: log2 fold change, soluble protein after heating vs DMSO (PISA); higher = thermal stabilisation; K562 cells, 10 uM, 30 min; active = over 0.2 and 3.5 SD of the protein, either way, in both replicates (recomputed). A digest of the protocol: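 Values are thermal stability changes relative to control samples and are taken from duplicates. They are stated as log2 fold changes. Before quantification by TMTpro 16plex LC-MS/MS with equalised channel sums, K562 cells at 2×10^6 cells/mL were treated with 10 μM compound for 30 min, heated in aliquots for 3 min across 48°C-58°C, pooled, extracted in PBS with 0.5% NP-40 at 4°C, and centrifuged at 21,000xg for 90 min to give the soluble supernatant.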
In the case of NECTIN2 (UniProt Q92692), the log2 fold change was -0.023 (inactive). The result for NCAPH (UniProt Q15003) reads -0.055 (inactive). The result for OSBPL8 (UniProt Q9BZF1) reads 0.295 (inactive). The result for MPHOSPH10 (UniProt O00566) reads -0.055 (inactive). Consider MTHFD1, A0A384N5Y3, for which the log2 fold change was 0.239 (inactive). The result for OXA1L (UniProt Q15070) reads 0.013 (inactive). The result for NPC1 (UniProt O15118) reads 0.024 (inactive); that for MYO19 (UniProt Q96H55), -0.022 (inactive).

For NCKAP1 isoform 2 (UniProt Q9Y2A7), the log2 fold change is -0.016 (inactive). The result for NSMCE4A (UniProt Q9NXX6) reads 0.189 (inactive); that for MSTO1 (UniProt Q9BUK6), -0.057 (inactive); that for MUL1 (UniProt Q969V5), 0.004 (inactive). The result for MKNK1 (UniProt Q9BUB5) reads 0 (inactive). The result for NDUFS4 (UniProt O43181) reads 0.039 (inactive).

With NUCKS1 (UniProt Q9H1E3), the log2 fold change was -0.028 (inactive). On to MSH3 (UniProt P20585), for which the log2 fold change was -0.046 (inactive). The result for NMU (UniProt P48645) reads 0.011 (inactive). The result for OSTC (UniProt Q9NRP0) reads -0.047 (inactive); that for NDUFB8 (UniProt O95169), 0.015 (inactive); that for NFX1 (UniProt Q12986), -0.042 (inactive). The result for ORC5 (UniProt O43913) reads 0.133 (inactive); that for NUDT16 (UniProt Q96DE0), 0 (inactive); that for MRPL50 (UniProt Q8N5N7), 0.008 (inactive).

Consider NOSIP (UniProt Q9Y314), for which the log2 fold change is -0.11 (inactive). NSMCE2 (UniProt Q96MF7): the log2 fold change was 0.014 (inactive). The result for NA, A0A096LPI6 reads 0 (inactive); that for MRPS35 (UniProt P82673), -0.134 (inactive); that for NA, A0A2R8Y3M9, 0.035 (inactive).

For the target MND1 (UniProt Q9BWT6), the log2 fold change is 0.032 (inactive). The result for NOL11 (UniProt Q9H8H0) reads -0.016 (inactive). The result for NCAPG (UniProt Q9BPX3) reads -0.032 (inactive). On to OTUD4 (UniProt Q01804), for which the log2 fold change was 0.037 (inactive).

Take MTFR1L (UniProt Q9H019): the log2 fold change is 0.014 (inactive).

In the case of NFYC (UniProt Q13952), the log2 fold change is -0.024 (inactive). The result for MXRA7 (UniProt P84157) reads -0.02 (inactive); that for MRPS27 isoform 2 (UniProt Q92552), -0.083 (inactive); that for NCL (UniProt P19338), -0.033 (inactive). Take NPEPPS (UniProt P55786): the log2 fold change is 0.002 (inactive).
